In the library only some 5.7% were active in any assay of this set; here they are far more common.
ClpP mod: qHTS Assay for Activators of ClpP | AID 651965, 2013 | purified B. subtilis ClpP, FRET peptide cleavage, 20 min | hit rate 1.9% among 340,000 | Potency, µM (top dose mostly 57.5 µM); active = well fitted falling curve with a large enough effect; inconclusive = small, poorly fitted or top-dose-only effect; inactive = no such curve, though single readings can be large or run the other way; note: the source files actives as falling curves though it sought activators and does not explain the sign; nearly all actives have a fitted effect of over 65% in size
Target sequence (P80244 whole entry, looked up): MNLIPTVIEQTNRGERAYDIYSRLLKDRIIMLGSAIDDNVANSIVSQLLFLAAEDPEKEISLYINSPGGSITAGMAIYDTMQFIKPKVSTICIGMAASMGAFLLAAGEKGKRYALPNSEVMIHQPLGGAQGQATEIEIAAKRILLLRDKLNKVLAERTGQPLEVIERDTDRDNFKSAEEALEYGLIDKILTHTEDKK
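Purified B. subtilis ClpP, 10 microg/mL final in Tris/HCl pH8 with KCl, BSA, glycerol and Tween-20, cleaved an Abz/nitrotyrosine-quenched decapeptide. Fluorescence (ex 320, em 430) was read at 0 and 20 min at room temperature. Delta was normalized to 5.8 microM ADEP and DMSO/no-enzyme controls.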
D3 antag: blocks the human D3 dopamine receptor. D3R cells, DiscoveRx beta-arrestin luminescence, antagonist mode; active compounds read low. hit rate 2.5% among 360,000. max response, negative = inhibition, %; in the data active = max response below about -50%; inconclusive = no clear call, values can overlap the other calls
Target sequence (P35462 whole entry, looked up): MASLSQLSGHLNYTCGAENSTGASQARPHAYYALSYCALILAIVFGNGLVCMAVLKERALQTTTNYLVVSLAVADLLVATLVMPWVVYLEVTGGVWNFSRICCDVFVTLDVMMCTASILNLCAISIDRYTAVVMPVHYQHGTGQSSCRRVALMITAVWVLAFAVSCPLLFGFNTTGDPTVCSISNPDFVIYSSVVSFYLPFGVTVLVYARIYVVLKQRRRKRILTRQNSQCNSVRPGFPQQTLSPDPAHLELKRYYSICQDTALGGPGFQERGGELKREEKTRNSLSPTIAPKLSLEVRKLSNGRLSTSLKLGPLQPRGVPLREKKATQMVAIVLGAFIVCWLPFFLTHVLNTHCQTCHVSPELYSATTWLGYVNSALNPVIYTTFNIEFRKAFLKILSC
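Cells expressing the human receptor were seeded at 1500 cells/well, incubated overnight at 37 degrees C in 5% CO2, then exposed to library compounds with dopamine controls for 90 minutes at 37 degrees C before luminescent detection.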
GLP1R ag: agonists of human GLP-1 receptor; HEK293 GLP-1R CRE-luciferase, luminescence, 4-6 h; cells express a hypersensitive GLP-1R form; hit rate 0.007% among 380,000; P43220; AID 624172; Potency, µM (top dose mostly 45.6 µM), most hits filed as activators
GLP1R inv ag: GLP-1 receptor (human) inverse agonism | HEK293 GLP-1R CRE-luciferase, luminescence, 24 h; GLP-1R form is constitutively active | Potency, µM (doses to about 38.3 µM), hits mostly inhibitors | hit rate 1.6% among 410,000; note: nearly all actives have a fitted effect of over 55% in size
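GLP-1R inverse agonism mode: basal reporter luminescence in engineered HEK293 cells measured after one day of compound exposure at 37 deg C, with a 12 min room-temperature detection step.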
DRD3 agonist: agonists of human D3 dopamine receptor; P35462; D3R DiscoveRx beta-arrestin cells, luminescence, 90 min; max activation, %; hit rate 0.58% among 410,000; AID 652048; in the data active = max activation above about 30%
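Cells at 1500/well, incubated overnight, then treated with pinned compounds (dopamine as control) for 90 min at 37 degrees C. DiscoveRx reagent added for 30 - 60 minutes at room temperature; luminescence read.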
GLP1R cytotox: cytotoxicity counter-screen for GLP-1 receptor inverse agonists | HEK293 cAMP-luciferase reporter cells, luminescence, 24 h | Potency, µM (top dose mostly 38.3 µM), actives largely listed as inhibitors | hit rate 0.13% among 410,000 | AID 624418;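 note: loss of luciferase light is scored as toxicity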
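Step one: seed cells (200 cells/uL, DMEM with 10% Nu serum, 1% pen-strep). Step two: 12-hour incubation at 37 deg C. Step three: pin 23 nL compound, incubate 24 hr. Step four: add luciferase reagent, read luminescence 12 min later.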
Of the large screens only hits and unclear results are named; the others gave an inactive call. Unless noted, calls come from the whole dose curve; as a rule, active = well fitted curve in the direction sought with a large enough effect; inconclusive = small, poorly fitted or top-dose-only effect, or another doubt; inactive = no such curve, though single readings can be large; an effect the other way counts as inactive or inconclusive.

c1ccc2c(CCNCc3ccc4c(c3)OCO4)c[nH]c2c1	D3 antag -68.2, GLP1R cytotox inconclusive
CCOC(=O)c1ccc(N2C(=O)c3[nH]nc(-c4ccccc4)c3C2c2ccc(CC)cc2)cc1 (stereo unspecified)	GLP1R inv ag 11µM, GLP1R cytotox inconclusive (no result: D3 antag)
COc1ccc2sc(-c3ccc(N(C)C)cc3)c(C#CCCO)c2c1	DRD3 agonist 32.1
COCc1ccc(CN2CCCC(C(=O)c3sccc3C)C2)o1 (stereo unspecified)	D3 antag inconclusive, GLP1R inv ag inconclusive (no result: ClpP mod)
ClC[C@H]1CO1 (tested in a mixture with another compound)	none (no result: ClpP mod, D3 antag, GLP1R inv ag, DRD3 agonist, GLP1R cytotox)
ClC1=C(Cl)C2(Cl)C(CBr)CC1(Cl)C2(Cl)Cl (stereo unspecified)	none (no result: ClpP mod, D3 antag, GLP1R inv ag, GLP1R cytotox)
O=C(C[C@@H]1CC[C@@H]2[C@H](COC[C@H](O)CN2Cc2cccc(C(F)(F)F)c2)O1)NCc1ccc(Cl)cc1	GLP1R inv ag 10µM (no result: GLP1R ag)
Cn1c(=O)[nH]c(=O)c2c1nc([N+](=O)[O-])n2Cc1ccccc1	D3 antag -81.7, GLP1R inv ag inconclusive, GLP1R cytotox 10µM (no result: ClpP mod)
CCCC(C)C1(CC)C(=O)NC(=O)NC1=O (stereo unspecified)	none (no result: ClpP mod, D3 antag, GLP1R inv ag, GLP1R cytotox)
C=C(C)[C@@H]1CC[C@]2(C(=O)O)CC[C@]3(C)C(CCC4[C@@]5(C)CC[C@H](O)C(C)(C)C5CC[C@]43C)C12 (stereo partly specified)	GLP1R ag inconclusive
COc1ccc(-c2cc(C(F)(F)F)nc(S(=O)(=O)CCCC(=O)Nc3cccc(O)c3)n2)cc1OC	D3 antag -53, GLP1R inv ag inconclusive, GLP1R cytotox inconclusive
COc1ccc(CN2CCCC(C(=O)c3ccc(Cl)cc3)C2)c(OC)c1 (stereo unspecified)	D3 antag -59.7, GLP1R inv ag inconclusive, GLP1R cytotox inconclusive
C=C(C)[C@@]12OC3(c4ccccc4)O[C@@H]1C1[C@@H]4O[C@]4(CO)[C@@H](O)[C@]4(O)C(=O)C(C)=C[C@H]4[C@@]1(O3)[C@H](C)[C@H]2OC(=O)/C=C/C=C/c1ccccc1 (stereo partly specified)	D3 antag -61.3, GLP1R inv ag 2.82µM
C=C1C=C(C(F)F)n2ncc(C(=O)NCc3ccccc3F)c2N1	none (no result: D3 antag, GLP1R ag, GLP1R inv ag, DRD3 agonist, GLP1R cytotox)
CCOC(=O)C1(CCOc2ccccc2)CCN(Cc2ccc(C)s2)CC1	D3 antag -50.3, GLP1R inv ag inconclusive
CC(C)(C)c1cc(C=C(C#N)C#N)cc(C(C)(C)C)c1O	GLP1R inv ag inconclusive, DRD3 agonist 50
CC1(C)C/C(=N\NC(=S)Nc2ccccc2F)c2cc(O)ccc2O1	D3 antag -53, GLP1R inv ag inconclusive, GLP1R cytotox inconclusive (no result: ClpP mod)
C=CCN1C(=O)C2(C(C(=O)OCC)=C(N)Oc3ccccc32)C2=C1CCCC2=O (stereo unspecified)	none
COc1cc(CNCCc2c[nH]c3ccccc23)cc(OC)c1OC	none
N#CC(C#N)=Cc1ccc(O)c(O)c1	none
CCC[C@@H](CN[C@@H](CNC)[C@H](C)CC)NCC1CCC(C(C)(C)C)CC1 (stereo partly specified)	GLP1R inv ag 10µM, GLP1R cytotox inconclusive
c1ccc(CNCCc2c[nH]c3ccccc23)cc1	GLP1R inv ag inconclusive
Cc1ccc(Nc2c(-c3ccccn3)nc3cc(C)ccn23)cc1	D3 antag -88, GLP1R inv ag inconclusive, GLP1R cytotox inconclusive (no result: ClpP mod)
Cc1ccc(N=c2oc3cc(O)ccc3cc2C(N)=O)cc1	ClpP mod 25.1µM, GLP1R inv ag inconclusive
CCC(OC(C)=O)C(CC(C)NC)(c1ccccc1)c1ccccc1 (stereo unspecified)	none (no result: ClpP mod, D3 antag, GLP1R ag, GLP1R inv ag, GLP1R cytotox)
C[C@@H]1CN([C@H](C)CO)C(=O)c2c(c3ccccc3n2C)-c2ccccc2CO[C@H]1CN(C)Cc1ccc(-c2ccccc2)cc1	ClpP mod inconclusive, GLP1R inv ag inconclusive, GLP1R cytotox inconclusive
CC(C)c1ccc(OCC(=O)N2CCN(CCc3ccncc3)CC2)cc1	none (no result: D3 antag, GLP1R ag)
CCCCCCCCN1C(=O)[C@H](CC(=O)NCCc2ccccc2OC)C[C@@]2(C(=O)OC)CCCCC=C12	GLP1R inv ag inconclusive
COc1ccc(CN2CCCC(C(=O)c3cccc(Cl)c3)C2)cc1 (stereo unspecified)	D3 antag -73.2, GLP1R inv ag inconclusive
CCOc1cc(/C=C2\SC(N)=NC2=O)ccc1O	D3 antag inconclusive, GLP1R cytotox inconclusive (no result: ClpP mod)
O=C(CCOc1cccc(Br)c1)Nc1ccc(F)c(S(=O)(=O)N2CCOCC2)c1	GLP1R inv ag 10µM, GLP1R cytotox inconclusive
Cc1ccc(C(=O)Nc2cccc3[nH]c(C(F)(F)F)nc23)cc1	GLP1R inv ag 8.9µM, GLP1R cytotox inconclusive (no result: ClpP mod)
O=C(c1ccc2c(c1)OCO2)C1CCCN(Cc2ccc(F)c(F)c2)C1 (stereo unspecified)	D3 antag -52.2, GLP1R inv ag inconclusive
CCOC(=O)N(c1ccccc1)P1(=S)OCCO1	D3 antag -52
C=C/C=C/CC1=C(C)[C@@H](OC(=O)[C@@H]2[C@@H](/C=C(\C)C(=O)OC)C2(C)C)CC1=O (tested in a mixture with another compound)	none (no result: ClpP mod, D3 antag, GLP1R inv ag, DRD3 agonist, GLP1R cytotox)
NCCc1ccc(O)cc1	DRD3 agonist 32.2
O=c1[nH]c(CN2CC=C(c3ccccc3)CC2)nc2scc(-c3ccccc3)c12	GLP1R inv ag inconclusive, DRD3 agonist 67.5
CN(C)[C@H](Cc1ccccc1)c1ccccc1	none (no result: ClpP mod, D3 antag, GLP1R ag, GLP1R inv ag, GLP1R cytotox)
OCCCBr	none (no result: ClpP mod, D3 antag, GLP1R inv ag, GLP1R cytotox)
Nc1ccc(CCN2CCCC2)cc1	none
Cc1cc(NC(=O)CSc2nnc(-c3ccccc3)c(-c3ccccc3)n2)no1	GLP1R inv ag inconclusive, GLP1R cytotox inconclusive (no result: ClpP mod)
CCn1c(N2CCN(C(=O)C34CC5CC(CC(C5)C3)C4)CC2)nc2ccccc21	GLP1R inv ag 2µM, GLP1R cytotox inconclusive
CCOc1ccc(C(=O)Nc2cccc(C(=O)OCc3cc(=O)n4nc(C5CC5)sc4n3)c2)cc1	GLP1R inv ag inconclusive (no result: D3 antag, GLP1R ag)
CN1CC[C@]23c4c5ccc(O)c4O[C@H]2[C@@H](O)CC[C@H]3[C@H]1C5	none (no result: ClpP mod, D3 antag, GLP1R ag, GLP1R inv ag, GLP1R cytotox)
O=C(NCc1c(-n2cccc2)sc2c1CCCC2)Nc1cccc(C(F)(F)F)c1	GLP1R inv ag inconclusive (no result: D3 antag, GLP1R ag)
CCOc1ccc(CNCCc2ccc3c(c2)OCO3)cc1	D3 antag -86.4
COc1ccc(C(=O)Nc2ccc(S(=O)(=O)N(Cc3ccccc3)c3ccccc3)cc2)cc1	ClpP mod inconclusive, GLP1R inv ag 5.01µM (no result: D3 antag, GLP1R ag)

Assay outcomes as filed in PubChem BioAssay.
